Records with an inconclusive call do not appear. Calls of active or inactive are those of the source. The calls were made as follows, unless noted: active = hit-call score of the fitted dose curve at least 0.9, where 1 is the maximum; inconclusive = response in the unintended direction; inactive = score below 0.9.

The nature of assay [1]: ATG_TAL_CIS: Attagene CIS-FACTORIAL HepG2 Assay for human TAL Basal Promoter (AID 2282966; active = hit-call score of the fitted dose curve at least 0.9, where 1 is the maximum; inactive = score below 0.9;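 also: background control endpoint measuring basal TAL promoter reporter mRNA not a specific factor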). Conditions: HepG2 Attagene cis-factorial TAL promoter reporter; actives raise or lower the signal. An outline of the steps:
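Steps: transfect HepG2 with multiple reporter transcription units; dose 24 h; isolate RNA, reverse-transcribe, PCR-amplify, label with 6-FAM, digest with HpaI; resolve by capillary electrophoresis. Bidirectional fitting against DMSO baseline.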

Assay [2] concerns the target X-box-binding protein 1 (Homo sapiens) (UniProt P17861). Kind of assay: ATG_Xbp1_CIS: Attagene CIS-FACTORIAL HepG2 Assay for human X-box Binding Protein 1 (XBP1) (AID 2282972; active = hit-call score of the fitted dose curve at least 0.9, where 1 is the maximum; inactive = score below 0.9). The note with it: HepG2 XBP1 cis-element reporter, Attagene multiplex; actives raise or lower the signal. A digest of the protocol: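 HepG2 cells transiently transfected with cis-regulated multiple reporter transcription units; endogenous transcription factor activity measured 24 hours after chemical dosing. Reporter mRNA quantified by RT-PCR, 6-FAM primer extension, HpaI digestion and capillary electrophoresis; bidirectional fitting versus DMSO.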

A short description of assay [3]: ATG_M_19_TRANS: Attagene TRANS-FACTORIAL HepG2 Assay for M19 Transcription Factor (Internal Marker) (AID 2282974). The note with it: HepG2 Attagene TRANS-FACTORIAL M19 internal marker reporter. An outline of the steps:
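24 h chemical exposure of transiently transfected HepG2 (MRTU library). RNA → oligo(dT) RT → PCR → 6-FAM labelling → HpaI cut → CE fluorescence. Positive-direction fit vs DMSO baseline; background internal-marker readout.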

Assay [4] is described as follows: ATG_GAL4_TRANS: Attagene TRANS-FACTORIAL HepG2 Assay for GAL4 (Internal Marker) (AID 2282976). The note with it: HepG2 Attagene TRANS GAL4 internal marker reporter. An outline of the steps: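 Liver HepG2 line bearing multiplexed GAL4-UAS reporter constructs; 24 h chemical treatment. Transcripts were quantified as fluorescent fragments on capillary electrophoresis after RT-PCR and HpaI cut, with activity fitted upward from DMSO.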

The target of assay [5] is Hepatocyte nuclear factor 4-alpha (Homo sapiens) (UniProt P41235). Kind of assay: ATG_HNF4a_TRANS: Attagene TRANS-FACTORIAL HepG2 Assay for human Hepatocyte Nuclear Factor 4 alpha (HNF4a) (AID 2282982). The note with it: HepG2 HNF4a transactivation reporter, mRNA readout. An outline of the steps:
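Gain-of-signal mRNA induction, relative to DMSO vehicle, was read after 24 h compound treatment of HepG2 cells bearing transfected GAL4-UAS reporters. Detection used RT-PCR, 6-FAM primer extension and capillary electrophoresis.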

Assay [6] in a line: ATG_M_06_TRANS: Attagene TRANS-FACTORIAL HepG2 Assay for M06 Transcription Factor (Internal Marker) (AID 2282983). The note with it: HepG2 Attagene TRANS M06 internal marker reporter. A digest of the protocol:
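Internal-marker background readout from a multiplexed TRANS reporter system in HepG2; 24 h dosing; mRNA induction quantified by RT-PCR plus capillary electrophoresis fluorescence; DMSO as negative control and baseline.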

Assay [7] addresses Nuclear receptor subfamily 4 group A member 2 (Homo sapiens) (UniProt P43354). Kind of assay: ATG_NURR1_TRANS: Attagene TRANS-FACTORIAL HepG2 Assay for human Nuclear Receptor Related Protein 1 (NURR1) (AID 2282985). Conditions: HepG2 Attagene TRANS reporter, mRNA readout. An outline of the steps: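 HepG2 / transient MRTU transfection / 24 h compound exposure / RT-PCR + CE fluorescence of reporter mRNA / gain-of-signal vs DMSO.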

Assay [8] has as its target Nuclear respiratory factor 1 (Homo sapiens) (UniProt Q16656). Briefly: ATG_NRF1_CIS: Attagene CIS-FACTORIAL HepG2 Assay for human Nuclear Respiratory Factor 1 (NRF1) Orphan Gene (AID 2282987; active = hit-call score of the fitted dose curve at least 0.9, where 1 is the maximum; inactive = score below 0.9). Conditions: HepG2 NRF1 cis-element reporter, Attagene multiplex; actives raise or lower the signal. A digest of the protocol:
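Endogenous NRF1-driven reporter transcription measured in transiently transfected human HepG2 liver cells. Readout: reporter mRNA by RT-PCR and capillary electrophoresis with fluorescence detection, 24 h post-dosing. Gain or loss of signal fitted relative to DMSO baseline.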

Assay [9] is described as follows: ATG_NFI_CIS: Attagene CIS-FACTORIAL HepG2 Assay for human Nuclear Factor I (NFI) (AID 2282989; active = hit-call score of the fitted dose curve at least 0.9, where 1 is the maximum; inactive = score below 0.9). Conditions: HepG2 cis-regulatory reporter, NFI response element transcription; actives raise or lower the signal. An outline of the steps:
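Multiplexed cis-reporter system in human HepG2 cells reports native TF activity as reporter mRNA induction 24 h post-dose. Fragments labelled with 6-FAM, HpaI-digested and resolved by capillary electrophoresis; activity fitted both directions versus DMSO.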

Assay [10] can be described thus: ATG_VDRE_CIS: Attagene CIS-FACTORIAL HepG2 Assay for human Vitamin D Receptor Element (VDRE) (AID 2282968; active = hit-call score of the fitted dose curve at least 0.9, where 1 is the maximum; inactive = score below 0.9). The note with it: HepG2 VDRE cis-reporter transcription, actives raise or lower the signal. A digest of the protocol: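 Cell-based multiplexed reporter format in human liver HepG2 cells, 24 h post-dose. Fluorescence from capillary electrophoresis of reporter cDNA gives the signal, with DMSO as negative control and baseline.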

Assay [11] concerns the target Bile acid receptor (Homo sapiens) (UniProt Q96RI1). Kind of assay: ATG_FXR_TRANS: Attagene TRANS-FACTORIAL HepG2 Assay for Farnesoid X Receptor (FXR) (AID 2282979).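 Also: hits raise reporter mRNA above DMSO so AC50 marks FXR activation.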 The note with it: HepG2 Attagene TRANS FXR-GAL4 reporter transcription. An outline of the steps:
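After 24 h chemical treatment of transfected HepG2 cells, GAL4-UAS reporter transcripts driven by an exogenous FXR-GAL4 fusion were measured by RT-PCR and capillary electrophoresis. Increases over DMSO were fitted.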

The target in assay [12] is Oxysterols receptor LXR-alpha (Homo sapiens) (UniProt Q13133). Kind of assay: ATG_LXRa_TRANS: Attagene TRANS-FACTORIAL HepG2 Assay for human Liver X Receptor alpha (LXRa) (AID 2282980). Conditions: HepG2 Attagene TRANS reporter, LXRa transactivation. A digest of the protocol:
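In this multiplexed TRANS system, compounds act on HepG2 cells carrying GAL4-UAS reporter units and a receptor-GAL4 fusion for 24 h. Induced reporter RNA is amplified, fluorescently labelled and sized by capillary electrophoresis, with DMSO as baseline.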

The target in assay [13] is Oxysterols receptor LXR-beta (Homo sapiens) (UniProt P55055). Kind of assay: ATG_LXRb_TRANS: Attagene TRANS-FACTORIAL HepG2 Assay for human Liver X Receptor beta (LXRb) (AID 2282981). The note with it: HepG2 Attagene TRANS GAL4-LXRb reporter, mRNA. An outline of the steps: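 Gain-of-signal mRNA reporter endpoint, DMSO as negative control. Transiently transfected HepG2 cells carrying the NR-Gal4 chimera and GAL4-UAS reporter units were treated 24 h; transcripts quantified by RT-PCR and capillary electrophoresis fluorescence.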
Chain of Oxysterols receptor LXR-beta (Homo sapiens) (P55055 whole entry, looked up, the tested form may be a part): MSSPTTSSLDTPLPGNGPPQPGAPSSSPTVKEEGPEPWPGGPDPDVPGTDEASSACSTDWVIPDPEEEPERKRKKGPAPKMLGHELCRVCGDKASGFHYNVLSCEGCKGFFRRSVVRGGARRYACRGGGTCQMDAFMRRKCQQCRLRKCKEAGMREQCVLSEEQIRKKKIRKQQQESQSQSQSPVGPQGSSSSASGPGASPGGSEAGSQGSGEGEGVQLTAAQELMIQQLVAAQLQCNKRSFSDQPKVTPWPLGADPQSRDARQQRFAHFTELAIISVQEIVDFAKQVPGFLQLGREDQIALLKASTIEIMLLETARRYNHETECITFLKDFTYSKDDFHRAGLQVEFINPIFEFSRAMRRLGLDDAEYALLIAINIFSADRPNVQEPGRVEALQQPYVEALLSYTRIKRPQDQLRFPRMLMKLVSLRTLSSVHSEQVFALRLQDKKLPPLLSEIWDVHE

In assay [14] the target is Transcriptional activator Myb (Homo sapiens) (UniProt P10242). Briefly: ATG_Myb_CIS: Attagene CIS-FACTORIAL HepG2 Assay for human Myeloblastosis (Myb) Proto-Oncogene Transcription Factor (AID 2282986; active = hit-call score of the fitted dose curve at least 0.9, where 1 is the maximum; inactive = score below 0.9). Conditions: HepG2 Attagene CIS-FACTORIAL Myb reporter transcription; actives raise or lower the signal. A digest of the protocol: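 HepG2, transient MRTU transfection (cis-element promoters, endogenous TF activity), 24 h compound exposure. Readout: reporter mRNA via RT-PCR, 6-FAM labeling, HpaI digest, capillary electrophoresis. Gain/loss fit vs DMSO.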
Chain of Transcriptional activator Myb (Homo sapiens) (P10242 whole entry, looked up): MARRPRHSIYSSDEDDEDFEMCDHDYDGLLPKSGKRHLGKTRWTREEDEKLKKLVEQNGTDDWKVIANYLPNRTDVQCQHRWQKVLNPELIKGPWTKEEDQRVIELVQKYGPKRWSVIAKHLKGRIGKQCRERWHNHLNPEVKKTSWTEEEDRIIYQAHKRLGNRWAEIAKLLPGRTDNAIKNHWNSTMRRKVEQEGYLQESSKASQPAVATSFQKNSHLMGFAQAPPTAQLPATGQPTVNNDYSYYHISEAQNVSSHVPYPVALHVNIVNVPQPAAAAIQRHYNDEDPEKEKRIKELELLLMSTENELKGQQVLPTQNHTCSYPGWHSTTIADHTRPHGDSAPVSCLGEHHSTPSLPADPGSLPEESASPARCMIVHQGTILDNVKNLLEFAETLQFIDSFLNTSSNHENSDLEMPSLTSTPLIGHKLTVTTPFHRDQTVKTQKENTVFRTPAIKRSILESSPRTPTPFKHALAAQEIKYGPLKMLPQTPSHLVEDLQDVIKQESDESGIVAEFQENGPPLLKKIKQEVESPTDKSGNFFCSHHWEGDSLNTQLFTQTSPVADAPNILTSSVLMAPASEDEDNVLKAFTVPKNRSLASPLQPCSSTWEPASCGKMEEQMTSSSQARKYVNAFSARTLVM

The target of assay [15] is Steroid hormone receptor ERR1 (Homo sapiens) (UniProt P11474). Briefly: ATG_ERRa_TRANS: Attagene TRANS-FACTORIAL HepG2 Assay for human Estrogen-Related Receptor alpha (ERRa) (AID 2282971). The note with it: HepG2 Attagene TRANS reporter, ERRa transactivation. A digest of the protocol:
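Signal gain relative to DMSO for an ERRa-Gal4 chimeric receptor, read as reporter mRNA by RT-PCR/capillary electrophoresis. Human HepG2 liver cells, transient multiplex reporter transfection, 24 h chemical exposure.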

For assay [16], the target named is Estrogen-related receptor gamma (Homo sapiens) (UniProt P62508). Kind of assay: ATG_ERRg_TRANS: Attagene TRANS-FACTORIAL HepG2 Assay for human Estrogen-Related Receptor gamma (ERRg) (AID 2282977).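 Also: hits increase reporter signal over DMSO so potencies reflect activators.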 Conditions: HepG2 Attagene TRANS reporter, ERRg transactivation. A digest of the protocol: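 HepG2 cells transiently transfected with multiplexed GAL4-UAS reporter units and chimeric NR-Gal4 constructs were exposed to test chemicals for 24 h. Reporter mRNA was measured by RT-PCR, 6-FAM primer extension, HpaI digestion and capillary electrophoresis; gain-of-signal versus DMSO.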

Assay [17] addresses Glucocorticoid receptor (Homo sapiens) (UniProt P04150). Kind of assay: ATG_GR_TRANS: Attagene TRANS-FACTORIAL HepG2 Assay for human Glucocorticoid Receptor (GR) (AID 2282978).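 Also: activators score as hits since higher reporter transcript over DMSO is fitted.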 Conditions: HepG2 Attagene TRANS GR reporter, mRNA transcription. A digest of the protocol:
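Transient MRTU transfection of HepG2 (GAL4-UAS reporters, exogenous NR-GAL4 chimeras), 24 h dosing. Readout: reporter transcript via RT-PCR + capillary electrophoresis fluorescence. Positive direction vs DMSO baseline.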

Assay [18] is described as follows: ATG_M_32_TRANS: Attagene TRANS-FACTORIAL HepG2 Assay for M32 Transcription Factor (Internal Marker) (AID 2282984).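 Also: transcript level of a background control reporter unit measured by RT-PCR and capillary electrophoresis.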 Conditions: HepG2 Attagene TRANS M32 internal marker reporter. A digest of the protocol: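 Capillary electrophoresis of 6-FAM-labelled reporter fragments gives the signal; data fitted for gain over DMSO negative control. Source: HepG2 cells bearing transient multiple reporter transcription units, 24 h exposure.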

Chain of Nuclear receptor subfamily 4 group A member 2 (Homo sapiens) (P43354 whole entry, looked up): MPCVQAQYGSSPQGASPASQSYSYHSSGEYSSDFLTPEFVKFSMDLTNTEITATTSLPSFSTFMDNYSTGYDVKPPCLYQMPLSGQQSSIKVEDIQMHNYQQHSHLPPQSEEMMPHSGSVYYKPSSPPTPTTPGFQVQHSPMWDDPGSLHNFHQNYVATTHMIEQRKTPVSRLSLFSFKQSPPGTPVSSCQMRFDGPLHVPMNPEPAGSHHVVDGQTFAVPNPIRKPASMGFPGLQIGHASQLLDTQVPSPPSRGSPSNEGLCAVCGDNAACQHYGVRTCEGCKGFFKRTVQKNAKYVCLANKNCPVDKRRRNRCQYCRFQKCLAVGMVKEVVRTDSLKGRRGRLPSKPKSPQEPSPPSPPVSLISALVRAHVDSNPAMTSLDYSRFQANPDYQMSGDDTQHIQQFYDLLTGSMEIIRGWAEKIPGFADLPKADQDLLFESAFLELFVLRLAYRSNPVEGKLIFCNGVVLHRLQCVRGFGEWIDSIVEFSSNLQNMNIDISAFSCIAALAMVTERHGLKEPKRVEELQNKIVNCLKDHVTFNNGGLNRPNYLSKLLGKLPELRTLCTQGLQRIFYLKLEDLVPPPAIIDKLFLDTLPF
Chain of Hepatocyte nuclear factor 4-alpha (Homo sapiens) (P41235 whole entry, looked up, the tested form may be a part): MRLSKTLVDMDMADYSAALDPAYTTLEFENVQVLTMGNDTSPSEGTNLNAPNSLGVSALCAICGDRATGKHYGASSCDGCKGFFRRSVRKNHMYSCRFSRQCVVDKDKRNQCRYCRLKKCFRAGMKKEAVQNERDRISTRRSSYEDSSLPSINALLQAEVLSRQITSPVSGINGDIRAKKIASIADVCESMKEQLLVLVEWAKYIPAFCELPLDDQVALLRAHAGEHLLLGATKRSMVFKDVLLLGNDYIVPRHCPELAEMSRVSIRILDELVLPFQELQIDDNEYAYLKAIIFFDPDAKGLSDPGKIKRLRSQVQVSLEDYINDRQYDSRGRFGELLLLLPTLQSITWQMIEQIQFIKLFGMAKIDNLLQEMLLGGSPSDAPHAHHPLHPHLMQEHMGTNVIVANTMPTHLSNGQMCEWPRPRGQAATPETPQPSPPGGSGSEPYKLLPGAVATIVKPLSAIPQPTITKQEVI
Chain of Nuclear respiratory factor 1 (Homo sapiens) (Q16656 whole entry, looked up): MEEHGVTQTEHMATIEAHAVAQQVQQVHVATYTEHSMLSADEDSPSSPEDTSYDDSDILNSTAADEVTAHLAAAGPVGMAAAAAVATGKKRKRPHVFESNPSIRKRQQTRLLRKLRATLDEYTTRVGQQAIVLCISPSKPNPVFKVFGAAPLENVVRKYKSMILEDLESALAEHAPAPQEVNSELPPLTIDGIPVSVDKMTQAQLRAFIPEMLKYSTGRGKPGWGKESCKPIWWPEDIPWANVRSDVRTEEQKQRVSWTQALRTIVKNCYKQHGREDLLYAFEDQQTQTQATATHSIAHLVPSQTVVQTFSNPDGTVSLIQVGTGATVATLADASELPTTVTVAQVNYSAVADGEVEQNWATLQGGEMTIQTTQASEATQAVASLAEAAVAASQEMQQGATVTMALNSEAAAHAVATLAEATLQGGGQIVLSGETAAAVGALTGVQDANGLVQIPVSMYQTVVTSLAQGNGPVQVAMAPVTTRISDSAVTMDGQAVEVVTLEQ
Chain of X-box-binding protein 1 (Homo sapiens) (P17861 whole entry, looked up): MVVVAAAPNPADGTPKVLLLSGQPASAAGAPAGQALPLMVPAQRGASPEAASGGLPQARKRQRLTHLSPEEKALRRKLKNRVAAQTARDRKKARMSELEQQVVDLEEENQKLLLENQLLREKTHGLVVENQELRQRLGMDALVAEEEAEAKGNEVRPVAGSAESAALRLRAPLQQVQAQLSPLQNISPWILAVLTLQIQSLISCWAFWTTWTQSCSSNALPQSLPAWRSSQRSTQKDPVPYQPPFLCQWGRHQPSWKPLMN
Chain of Glucocorticoid receptor (Homo sapiens) (P04150 whole entry, looked up, the tested form may be a part): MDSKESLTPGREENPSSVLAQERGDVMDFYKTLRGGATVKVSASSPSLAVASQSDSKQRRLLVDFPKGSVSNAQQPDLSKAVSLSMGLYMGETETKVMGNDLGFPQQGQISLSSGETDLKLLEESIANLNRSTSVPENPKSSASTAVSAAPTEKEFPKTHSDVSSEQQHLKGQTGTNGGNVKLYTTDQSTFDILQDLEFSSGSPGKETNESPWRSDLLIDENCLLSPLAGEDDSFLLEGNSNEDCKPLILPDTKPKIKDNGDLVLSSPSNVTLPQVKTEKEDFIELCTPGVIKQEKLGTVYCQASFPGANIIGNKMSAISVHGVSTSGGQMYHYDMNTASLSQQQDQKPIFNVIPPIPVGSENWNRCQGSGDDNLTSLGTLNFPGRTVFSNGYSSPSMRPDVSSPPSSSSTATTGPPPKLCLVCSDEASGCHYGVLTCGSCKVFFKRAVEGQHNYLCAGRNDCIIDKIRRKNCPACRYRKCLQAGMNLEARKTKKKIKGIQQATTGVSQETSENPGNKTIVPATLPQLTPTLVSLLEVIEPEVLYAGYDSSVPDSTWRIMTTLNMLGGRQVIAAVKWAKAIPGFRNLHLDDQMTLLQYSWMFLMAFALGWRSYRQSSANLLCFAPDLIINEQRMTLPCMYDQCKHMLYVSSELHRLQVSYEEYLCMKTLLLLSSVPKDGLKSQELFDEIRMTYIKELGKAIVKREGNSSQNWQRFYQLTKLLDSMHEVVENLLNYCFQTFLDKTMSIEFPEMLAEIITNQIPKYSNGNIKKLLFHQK
Chain of Bile acid receptor (Homo sapiens) (Q96RI1 whole entry, looked up, the tested form may be a part): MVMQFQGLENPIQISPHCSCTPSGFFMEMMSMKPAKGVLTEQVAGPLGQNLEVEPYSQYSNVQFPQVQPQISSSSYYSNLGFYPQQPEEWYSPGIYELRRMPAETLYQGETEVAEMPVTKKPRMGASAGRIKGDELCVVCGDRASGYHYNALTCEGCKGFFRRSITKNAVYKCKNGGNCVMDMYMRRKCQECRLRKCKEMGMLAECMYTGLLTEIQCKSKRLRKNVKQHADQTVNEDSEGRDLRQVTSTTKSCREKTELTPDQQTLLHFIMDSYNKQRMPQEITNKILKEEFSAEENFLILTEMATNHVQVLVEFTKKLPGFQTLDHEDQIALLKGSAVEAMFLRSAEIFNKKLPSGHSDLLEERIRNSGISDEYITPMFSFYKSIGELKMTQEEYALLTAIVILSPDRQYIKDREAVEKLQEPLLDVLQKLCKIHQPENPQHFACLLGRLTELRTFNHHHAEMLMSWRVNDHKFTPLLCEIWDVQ
Chain of Oxysterols receptor LXR-alpha (Homo sapiens) (Q13133 whole entry, looked up, the tested form may be a part): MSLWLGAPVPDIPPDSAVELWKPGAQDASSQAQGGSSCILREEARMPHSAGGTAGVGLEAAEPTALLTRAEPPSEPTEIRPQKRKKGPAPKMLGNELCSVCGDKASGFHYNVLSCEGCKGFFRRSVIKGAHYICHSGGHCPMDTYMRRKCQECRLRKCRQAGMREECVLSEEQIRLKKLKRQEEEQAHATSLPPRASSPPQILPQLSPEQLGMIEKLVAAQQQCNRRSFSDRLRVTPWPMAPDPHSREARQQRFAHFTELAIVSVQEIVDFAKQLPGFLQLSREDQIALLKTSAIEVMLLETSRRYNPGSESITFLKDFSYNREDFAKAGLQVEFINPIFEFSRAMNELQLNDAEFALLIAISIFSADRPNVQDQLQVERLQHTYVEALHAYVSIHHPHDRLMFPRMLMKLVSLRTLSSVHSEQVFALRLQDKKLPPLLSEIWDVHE

For `C[N+](C)(C)CCCCCC[N+](C)(C)C`, the call in assay [1], in assay [2], in assay [3], in assay [4], in assay [5] and in assay [6] was inactive. Also, the compound was called inactive in assay [7], in [8] and in assay [9].

Turning to `C[Si](C)(C)O[Si](C)(C)C`, the call in [1], in assay [10], in assay [2], in [3], in assay [11] and in assay [12] was inactive. Besides, the compound was classed as inactive in assay [13], in assay [5], in [14], in assay [8] and in assay [9].

Take `OCc1ccc(Cl)cc1Cl`: the compound was called inactive in assay [1], in [10], in assay [2], in [4], in assay [11] and in [12]. The compound was classed as inactive in [5], in assay [6], in assay [14], in assay [8] and in assay [9].

Regarding `CC(=O)CC(=O)Nc1ccccc1`, the compound was called inactive in [1], in assay [10], in assay [2], in [4], in assay [11] and in assay [13]. The outcome in [5], in assay [6], in [7], in assay [14], in assay [8] and in assay [9] was inactive.

Turning to `O=c1[nH]c(=O)c2cn[nH]c2[nH]1`, the compound was called inactive in assay [1], in assay [10], in assay [15], in [2], in [3] and in assay [16]. Further, the result in assay [17], in assay [13], in assay [5], in [18], in assay [14] and in assay [8] was inactive. In assay [9], the result was inactive.

What is called AC50 is the midpoint of the concentration-response curve, whichever way the signal moves. For the compound `Cc1c(OCC(F)(F)F)ccnc1CS(=O)c1nc2ccccc2[nH]1` (stereo not drawn), the outcome in assay [1], in [2], in assay [17], in assay [11], in assay [13] and in assay [6] was inactive. The compound was called inactive in assay [18], in [14] and in assay [9]. In addition, the AC50 in assay [7] is 36.7 µM (active); in [8], 128 µM (active).

Take `CC(C)(N=C=O)c1cccc(C(C)(C)N=C=O)c1`: the result in assay [1], in [10], in [15], in assay [2], in assay [4] and in [16] was inactive. Also, the compound was called inactive in [17], in assay [12], in assay [6], in assay [7], in assay [14] and in assay [8]. For the same compound, in assay [9], the compound was classed as inactive.

`OCCOCCN1CCN(C2=Nc3ccccc3Sc3ccccc32)CC1`: the call in assay [1], in [2], in [4], in assay [11], in [12] and in assay [13] was inactive. For the same compound, the outcome in [6], in [18], in [7], in assay [14], in assay [8] and in [9] was inactive. For the same compound, in assay [10], the half-maximal activity concentration (AC50) is 19.5 µM (active).

Source of the values: PubChem BioAssay (EPA / NIEHS).
